# Screens: PubChem BioAssay, National Center for Advancing Translational Sciences (NCATS)
# HepG2 viability = kills HepG2 cells in TGF-b inhibitor counter-screen | Potency, µM (titrated, usually from 46.1 µM), without a hit: at the top dose activity change, negative = cytotoxicity, usual class: cytotoxic | HepG2 CAGA-GFP viability, ATP luminescence, 18 h | actives 0.76% (n = 410,000) | AID 588856
#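 HepG2 CAGA-GFP cells (1000/well, DMEM with 1% FBS) received compound, then TGF-beta at 500 pg/mL final, and were incubated 18 hours at 37 degrees C. Viability was read by CellTiter-Glo luminescence. Media-only wells were set as complete cell-killing and DMSO as no toxicity.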
# TDP1 cell CPT = DT40-hTDP1 cell growth loss with CPT; chicken DT40 Tdp1-/-;hTDP1 cells + 20 nM CPT, ATP luminescence, 48 h; actives 12% (n = 420,000); Potency, µM (titrated, usually from 46.2 µM), for inactives: top-dose activity change, negative = growth inhibition, usual class: inhibitors; also: % is scaled to controls: 0 for no effect and ±100 for the full control effect; nearly all actives have a fitted effect of over 55% in size
#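 Cell growth measured by CellTiter-Glo luminescence after a minimum 48 h, 37 C compound exposure with 20 nM CPT in Tdp1-knockout DT40 cells stably expressing hTDP1, seeded 400/well; qHTS titration format.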
# HT1080 IDH1KD tx = toxicity to HT-1080 IDH1 knockdown cells (counter line) | Potency, µM (top dose mostly 46.1 µM), without a hit: at the top dose activity, negative = toxicity, most hits filed as cytotoxic | HT-1080 IDH1 knockdown viability, ATP luminescence, 48 h | actives 2% (n = 360,000);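 also: 0% = DMSO wells and -100% = cell-free medium wells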
#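 In this qHTS, HT-1080 cells depleted of IDH1 are exposed for 48 h at 37 °C to compound titrations. Toxicity is scored from CellTiter-Glo luminescence, with DMSO as full viability and medium alone as none.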
# HT1080-NT tox = kills 2HG-producing HT-1080-NT fibrosarcoma cells; HT-1080-NT fibrosarcoma viability, CellTiter-Glo ATP luminescence, 48 h; Potency, µM (top dose mostly 46.1 µM), for inactives: at the top dose activity, negative = less viability, hits mostly cytotoxic; actives 1.6% (n = 360,000); AID 686970;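 also: NT is the 2HG producing partner of a matched IDH1 knockdown line; 0% = DMSO-treated cells and -100% = media-only wells without cells; nearly all actives have a fitted effect of over 55% in size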
#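 Fibrosarcoma NT cells, 750 per well in 5% FBS RPMI, were exposed to compound for 48 hours. Viability: CellTiter-Glo luminescence.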
# TDP1 cell noCPT = qHTS for Inhibitors of human tyrosyl-DNA phosphodiesterase 1 (TDP1): qHTS in cells in absence of CPT; Potency, µM (highest dose often 46.2 µM), for the others: top-dose activity change, negative = growth inhibition, usual class: inhibitors; actives 15% (n = 420,000); DT40 Tdp1-/- hTDP1 cells, no CPT, ATP luminescence, 48 h; also: % is scaled to controls: 0 for no effect and ±100 for the full control effect; nearly all actives have a fitted effect of over 55% in size
#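 Seeded 400 DT40-hTDP1 cells/well (vehicle DMSO, no 20 nM CPT); pinned compounds; ≥48 hr at 37 °C; CellTiter-Glo luminescence as viability measure.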
# TGFb SMAD3 inh = blocks TGF-b signaling. actives 1.2% (n = 410,000). AID 588855. HepG2 CAGA-GFP TGF-b/SMAD3 reporter, GFP fluorescence, 18 h; TGF-beta stimulated, 500 pg/mL final. Potency, µM (series often up to 46.1 µM), for the others: at the highest dose activity, negative = inhibition, actives largely listed as inhibitors; also: % is scaled to controls: 0 for no effect and ±100 for the full control effect; nearly all actives have a fitted effect of over 65% in size
#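 HEPG2 CAGA-GFP, 1000 cells/well; 2 h settle, 37 C; cpd via pin tool; TGF-b 500 pg/mL final; 18 h, 37 C; GFP imaging ex488/em500-530; %Activity normalised to -TGF-b and +DMSO controls; CRC fit, curve class.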
# An asterisk follows results filed as active; u = inconclusive; x = not tested or not shown; [ ] = remark or other dose. Most compounds without a hit are left out; they make up all but 17% or so of the library. Calls follow the shape of the dose curve; as a rule, active = well fitted curve in the direction sought with a large enough effect; inconclusive = small, poorly fitted or top-dose-only effect, or another doubt; inactive = no such curve, though single readings can be large; an effect the other way counts as inactive or inconclusive. Potency is read from the fitted curve at half-maximal effect.
SMILES,HepG2 viability,TDP1 cell CPT,HT1080 IDH1KD tx,HT1080-NT tox,TDP1 cell noCPT,TGFb SMAD3 inh
COc1ccc(Cl)cc1C(=O)NCCS(=O)(=O)N1CCN(c2ccccc2F)CC1,-2.0%,u,-2.9%,-9.7%,u,-12.9%
Cc1ccccc1Cn1cnc2nc3c(cc2c1=O)CC(C)CC3 (stereo not drawn),3.7%,16.4µM*,x,x,2.59µM*,12.5%
CCCCCN(C(=O)CCC(=O)OCc1cccc(Br)c1)c1c(N)n(CCCC)c(=O)[nH]c1=O,-20.9%,u,-7.8%,-16.3%,14.6µM*,-0.7%
C=C1C=C(C(F)(F)F)n2ncc(C(=O)NCc3ccc(F)cc3)c2N1,-0.3%,u,x,x,u,0.6%
Brc1ccc2nc(-c3ccccc3)c(Cc3ccsc3)n2c1,-23.0%,25.9µM*,-12.2%,-9.7%,23.1µM*,u
C[C@@H]1CN([C@H](C)CO)C(=O)c2cccc(NC(=O)Nc3ccc(F)cc3)c2O[C@H]1CN(C)C(=O)Nc1ccc(C(F)(F)F)cc1,-2.3%,u,u,u,u,u
Cc1ccc(NC(=O)c2ccc(CSc3ccccn3)cc2)cc1,-27.3%,u,-18.4%,-8.9%,23.1µM*,-12.0%
COc1ccc(-c2nn3c(-c4cccc(C)c4)nnc3s2)cc1OC,12.9%,u,-5.5%,-15.4%,u,16.2%
O=C(NC(=S)Nc1ccc(Cl)cc1)c1ccccc1,-10.5%,13.8%,10.0%,u,3.2%,-18.8%
COc1ccccc1CNC(=O)C(=O)NCC(c1ccco1)S(=O)(=O)c1cccs1 (stereo not drawn),-7.5%,-29.9%,x,x,u,u
O=C(CN(C(=O)c1csnn1)c1ccc2c(c1)OCCO2)NCc1ccccc1,-20.8%,-3.9%,7.5%,7.2%,-4.0%,2.8%
Cc1nn(CC(=O)Nc2ccccn2)c(C)c1Br,0.1%,8.2µM*,15.9%,4.7%,u,-7.8%
CCS(=O)(=O)NCC(c1ccco1)N1CCN(c2ccc(OC)cc2)CC1 (stereo not drawn),-7.9%,12.3%,x,x,17.1%,-7.9%
O=C1CC(N2CCOCC2)C(=O)N1Cc1ccc(N2CCCC2=O)cc1 (stereo not drawn),-2.7%,5.9%,11.3%,15.2%,13.1%,4.8%
COc1ccccc1N1CCN(S(=O)(=O)CCNC(=O)CC2CCCCC2)CC1,-4.9%,16.4µM*,23.7%,3.9%,16.4µM*,u
CC(=O)NCCn1c(SCc2ccccc2C)nc2ccccc2c1=O,-32.6%,u,-14.9%,-5.2%,16.4µM*,u
Cc1ccc(C2CC(=O)C=C(Nc3ccc(Cl)cc3)C2)cc1 (stereo not drawn),-7.9%,u,4.1%,-0.2%,u,0.7%
CCCOc1ccc(C(C)(O)CN2CCOCC2)cc1 (stereo not drawn),-6.7%,-1.6%,2.3%[9.24 µM],6.5%,-21.3%,14.7%
COc1cccc(C(=O)N[C@@H](C)C(=O)N2CCC3(CC2)NCCc2[nH]cnc23)c1,-16.4%,-6.3%,-2.1%,3.5%,-12.0%,0.9%
CN(C)c1ccc(N2C(=O)CC(c3ccccc3)CC2=O)cc1,-9.9%,8.6%,15.5%,20.7%,-13.7%,5.0%
O=C(CNc1cccc(Cl)c1)NNC(=S)NCc1ccccc1,3.5%,u,-11.5%,-20.9%,23.1µM*,-12.3%
COc1ccc(OC)c(C2CC(=O)c3c([nH]c(C(=O)OCC4CCCO4)c3C)C2)c1 (stereo not drawn),-8.3%,5.8µM*,-15.4%,-11.0%,5.17µM*,-2.3%
COc1ccc(S(=O)(=O)NCCc2csc3nc(-c4ccc(Cl)cc4)nn23)cc1C,-39.2%,16.4µM*,x,x,13µM*,-28.3%
C[C@H](CO)N1C[C@H](C)[C@@H](CN(C)Cc2ccccc2)OCc2cnnn2CCCC1=O,-11.4%,-0.5%,0.8%,1.5%,30.3%,18.2%
COc1cc(-c2cc(C)c3cccc(OC)c3n2)cc2c1OCCN(C(=O)Cn1nc(C)cc1C)C2,x,0.9%[9.04 µM],x,x,-8.2%,x
SMILES,HepG2 viability,TDP1 cell CPT,HT1080 IDH1KD tx,HT1080-NT tox,TDP1 cell noCPT,TGFb SMAD3 inh
c1ccc(COc2ccc(OCCCN3CCCCC3)cc2)cc1,-22.8%,u,-25.5%,-27.0%,u,-8.2%
CN(CC(=O)Nc1c(Cl)cccc1Cl)C(=O)C1CSC2(C)CCC(=O)N12 (stereo not drawn),-0.4%,-20.7%,-0.5%,1.2%,8.0%,-20.2%
Oc1ccc(-c2nc3ccc4ccccc4c3c3c2CCC3)cc1O,25.1µM*,u,u,u,u,0.0%
CCN1C(=O)[C@H]2[C@@H](c3ccc(-c4cccc(Cl)c4)c(OC)c3)N3CCCC[C@@]3(C(=O)OC)[C@H]2C1=O,-15.5%,u,-22.1%,0.0%,23.1µM*,u
CCOC(=O)C1CCN(c2cc3c(cc2NC(=O)c2ccccc2Br)n(C)c(=O)n3C)CC1,-17.2%,u,-0.6%,-4.7%,18.4µM*,-12.2%
CN(C)c1ccc(C(CNS(=O)(=O)c2ccc(F)cc2)c2c[nH]c3ccccc23)cc1 (stereo not drawn),-86.9%,u,-29.6%,-20.8%,14.6µM*,u
N#C/C(=C\c1cc(Br)ccc1F)C(=O)NC1CC1,-1.1%,13µM*,8.8%,7.4%,u,7.0%
Cc1ccc(-c2nc3ccc(Cl)cn3c2Cc2cccc(Cl)c2)cc1,-1.6%,u,u,u,16.4µM*,u
Cc1ccc2occ(/C=C/C(=O)c3ccccc3O)c(=O)c2c1,5.8%,18.4µM*,6.8%,6.6%,u,31.4%
CCOC(=O)c1c(C)n(CC(O)CN(C)C)c2cc(Br)c(OC)cc12 (stereo not drawn),-17.5%,21.9%,-11.7%,-0.1%,u,28.0%
CCOC(=O)c1cc(C)n(CC2CCC(C(=O)Nc3cccc(C(C)=O)c3)CC2)c1C (stereo not drawn),-25.2%,23.1µM*,x,x,25.9µM*,14.1µM*
COc1ccc(Br)cc1CNC(=O)c1ccc2c(c1)N(C)CCS2,-32.9%,23.1µM*,-1.4%,-7.0%,u,-3.0%
COC(=O)c1ccc(O)cc1,-3.7%,14.4%,u,11.2%,3.4%,-7.6%
COC(=O)NCC(c1cccnc1)N1CCN(c2ccccc2F)CC1 (stereo not drawn),-44.1%,2.4%,1.5%,-0.7%,7.3%,-3.9%
CC(C)(C)NC(=O)C(c1ccc(O)cc1)N(Cc1ccco1)C(=O)CCC(=O)Nc1ccccn1 (stereo not drawn),8.8%,-19.5%,6.6%,19.9%,-0.8%,2.4%
